Screening results as filed in PubChem BioAssay.
JMJD2A Tudor inh: qHTS Assay for Inhibitors of JMJD2A-Tudor Domain. AlphaScreen JMJD2A-Tudor / H3K4me3 peptide binding. Potency, µM (top dose mostly 114 µM), without a hit: at the highest dose activity change, negative = inhibition, actives largely listed as inhibitors. 390,000 compounds, 4.4% hits; further: potency means the concentration at half of the fitted maximal effect; on the % scale 0 is the no-effect control and ±100 the full control effect; nearly all actives have a fitted effect of over 50% in size
HP1b chromo inh: HTS for Inhibitors of HP1-beta Chromodomain Interactions with Methylated Histone Tails | Chromobox protein homolog 1 (Homo sapiens), P83916 | AlphaScreen HP1-beta / biotin-H3K9me3 peptide binding | Potency, µM (top dose mostly 114 µM), without a hit: at the highest dose activity change, negative = inhibition, hits mostly inhibitors | 390,000 compounds, 0.56% hits; further: potency means the concentration at half of the fitted maximal effect; nearly all actives have a fitted effect of over 70% in size
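AlphaScreen: HP1-beta (50 nM) preformed 30 min with biotin-H3(1-18)K9me3 peptide (50 nM) in PBS pH 7.4, 0.01% Tween-20. Compound added for 30 min at RT, then streptavidin donor/nickel chelate acceptor beads (10 ug/mL) for 30 min.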
BAZ2B block: qHTS Assay for Inhibitors of BAZ2B; AID 504333, 2011; AlphaScreen BAZ2B-H3K14Ac peptide displacement; 360,000 compounds, 4.4% hits; Bromodomain adjacent to zinc finger domain protein 2B (Homo sapiens), Q9UIF8; Potency, µM (highest dose often 114 µM), inactives show at the top dose activity change, negative = inhibition, actives largely listed as inhibitors; further: potency means the concentration at half of the fitted maximal effect; on the % scale 0 is the no-effect control and ±100 the full control effect; nearly all actives have a fitted effect of over 60% in size
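AlphaScreen displacement of biotin-H3(5-23)K14Ac peptide (50 nM final) from BAZ2B (50 nM final) in PBS pH 7.4, 0.01% Tween-20; complex preformed 30 min RT, then compounds (top 110 uM) 30 min RT, beads 20 min dark.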
G9a inh: qHTS Assay for Inhibitors of Histone Lysine Methyltransferase G9a | AID 504332, 2011 | 350,000 compounds, 8.8% hits | G9a H3K9 monomethylation, AlphaScreen, 2 h | Potency, µM (doses to about 102 µM), for the others: top-dose activity, negative = inhibition, hits mostly inhibitors; further: potency means the concentration at half of the fitted maximal effect; on the % scale 0 is the no-effect control and ±100 the full control effect; nearly all actives have a fitted effect of over 75% in size
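G9a (20 nM) preincubated 15 min RT with compounds, then 500 nM biotinylated H3K9 peptide and 20 uM SAM added; 2 h RT reaction. Monomethyl-H3K9 product detected by AlphaScreen with anti-H3K9me1 antibody, streptavidin donor and anti-rabbit IgG acceptor beads.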
L3MBTL1 inh: qHTS Assay for the Inhibitors of L3MBTL1; 230,000 compounds, 0.66% hits; AID 485360, 2010; AlphaScreen L3MBTL1–H3K9me1 peptide binding; Potency, µM (highest dose often 57.1 µM), for the others: at the top dose activity, negative = inhibition, most hits filed as inhibitors; further: potency means the concentration at half of the fitted maximal effect; on the % scale 0 is the no-effect control and ±100 the full control effect; nearly all actives have a fitted effect of over 60% in size
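L3MBTL1 50 nM + b-AHA-H3(1-15)K9me1 75 nM, 30 min RT; compound added, 30 min RT; streptavidin donor/Ni-chelate acceptor beads 10 ug/mL each final, 30 min RT dark; AlphaScreen read.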
PI5P4Ka inh: qHTS for Inhibitors of phosphatidylinositol 5-phosphate 4-kinase (PI5P4K); 330,000 compounds, 1.2% hits; max response, %; AID 652105, 2013; PI5P4Kalpha enzyme, ADP-Glo luminescence, 60 min; hits give low values; Phosphatidylinositol 5-phosphate 4-kinase type-2 alpha (Homo sapiens), P48426; active means max response of -50% or lower; inconclusive means between -30% and -50%; inactive means -30% or higher; further: value at the top dose of about 77 µM; on the % scale 0 is the no-effect control and ±100 the full control effect
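Reactions run in 0.038 M HEPES pH 7.4, 0.28 mM EGTA, 0.1% CHAPS and 5% DMSO, with PI5P4Kalpha, substrate, compound and 5 microM ATP final, one hour at room temperature. Readout is ADP-Glo luminescence.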
An asterisk follows results filed as active; u = inconclusive; x = no result given; ! = repeats disagree; [ ] = another dose, or the depositor's remark. An excerpt weighted towards active compounds, which were near 11% of everything screened. Unless noted, the call rests on the fitted dose curve; in most records, active means well fitted inhibition curve with a large enough effect; inconclusive means small, poorly fitted or top-dose-only effect; inactive means no such curve, though single readings can be large or run the other way.

SMILES	JMJD2A Tudor inh	HP1b chromo inh	BAZ2B block	G9a inh	L3MBTL1 inh	PI5P4Ka inh
CNC(=O)C1(C(F)(F)F)CC(CCCO)CCCO1 (stereo not drawn)	-12%	17%	x	x	x	x
CCOC(=O)c1ccccc1NC(=O)CN(c1ccccc1OC)S(=O)(=O)c1ccc(C)cc1	u	48%	-2%	-9%[59 µM]	x	x
COCCN(C(=O)c1cc2c(s1)CCC2)c1c(N)n(CC(C)C)c(=O)[nH]c1=O	u	20%	56µM*	-45%[12.7 µM]	u	u
N#Cc1c(N)sc(=S)c2c1CCN(Cc1ccccc1)C2	x	x	79µM*	u	-15%	x
Oc1c(Cl)cc(Cl)cc1CNc1nccs1	-13%	16%	0%	79µM*	6%	1
Cc1ccnc2c1ccc1ccccc12	17%	78%	43%	65%	x	10
CCOC(=O)CSc1cn2c(n1)CCC2	-24%	13%	6%	10µM*	-21%	x
Cc1ccc2c(c1)c(N=Nc1cccc(C(=O)O)c1)c(O)n2C	-12%	-5%	u	35µM*	x	-15
CCNC(=S)N(Cc1ccco1)Cc1cc2cc(OCC)ccc2[nH]c1=O	-21%	11%	u	45µM*	-14%	-7
CN1CCN(C(=O)c2ccccc2Nc2ccc(SC(F)F)cc2)CC1	-19%	19%	-10%	u	-10%	1
CCc1c(C)sc(NC(=O)c2cc(CC(C)C)on2)c1C#N	6%	19%	-3%	u	x	5
O=C(COC(=O)CSc1ccc2ccccc2c1)NC1CC1	-4%	10%	-1%	50µM*	9%	3
CCN(CC)c1ccc(/C=N/N2CCN(Cc3ccccc3)CC2)cc1	22µM*	u	14µM*	10µM*	x	10
COc1ccccc1NC(=O)C1=C(C)Nc2nc(SCc3ccccc3)nn2C1c1ccccn1 (stereo not drawn)	-13%	8%	-1%	7%[59 µM]	x	x
O=C1Nc2ccccc2C1=Nc1ccc2[nH]c3ccccc3c2c1	35µM*	u	x	x	x	-1
COc1ccc(CN2CCN(Cc3ccccc3C(F)(F)F)CC2)c(OC)c1	1.6µM*	28µM*	28µM*	45µM*	x	-5
Clc1cccc(N2CCN(c3nc4ccccc4c4nc(-c5ccccc5)nn34)CC2)c1	-5%	20%	2%	9%[59 µM]	x	x
CC1(C)CC(=O)C2=C(C1)Nc1ccccc1NC2	-3%	52%	-13%	7%	12%	-1
O=C(Cc1ccccc1)N[C@@H](Cc1ccccc1)C(=O)O	-16%	38%	-1%	8%[59 µM]	2%	-26
CCc1c(C)sc(NC(=O)c2cc(-c3cccc(Cl)c3)on2)c1C#N	-11%	-11%	-2%	3.2µM*	x	x
C#CCSc1nnc(CSc2nc3ccccc3s2)n1-c1ccccc1	-20%	41%	-7%	u	x	-13
CCCc1cc(=O)oc2c(CN3CCCC3)c(O)ccc12	5%	35%	4%	22%	4%	-2
CCn1c(=S)[nH]c2cc(C(=O)O)ccc21	x	x	-12%	45µM*	x	x
CCCc1nnc(NC(=O)Cc2coc3ccc(C(C)C)cc23)s1	-9%	20%	-2%	-3%[59 µM]	x	x
CCn1c(=O)cc(OCC(=O)N2CCN(c3ccccc3OC)CC2)c2ccccc21	-12%	31%	-16%	-32%[59 µM]	x	x
SMILES	JMJD2A Tudor inh	HP1b chromo inh	BAZ2B block	G9a inh	L3MBTL1 inh	PI5P4Ka inh
Cc1cccc(NC(=S)N/C(=N/S(=O)(=O)c2ccccc2)c2ccccc2)c1	-18%	-17%	-21%	u	x	-19
O=c1c2nncn2ccn1-c1ccc(F)c(F)c1	-10%	33%	-11%	9%[59 µM]	x	x
COCCn1c(C)cc(O)c(C(c2ccccc2)N2CCN(CCO)CC2)c1=O (stereo not drawn)	2%	23%[57 µM]	-3%	u	x	x
CCC1=NNc2cccc3c(OC)ccc1c23	x	x	28µM*	25µM*	x	x
O=[N+]([O-])c1ccc(Cl)c(-c2ccc(/C=N/c3c(-c4ccco4)nc4ccccn34)o2)c1	u	u	u	u	-15%	u
S=C(c1ccc(Br)cc1)N1CCCC1	0%	11%	-4%	45µM*	x	0
CCN(CC(=O)Nc1ccc(NC(C)=O)cc1)C(=O)c1cccnc1Sc1ccc(C)c(C)c1	-20%	-3%	4%	50µM*	-4%	1
O=C(N/N=C/c1cccn1-c1ccccc1)c1ccncc1	-30%	-10%	u	55%[59 µM]	x	0
CC(c1n[nH]c(=S)n1-c1ccc(F)cc1)N1CCCCC1 (stereo not drawn)	u	3%	-3%	35µM*	u	6
N#C/C(=C\c1cccnc1)C(=O)Nc1cccc2ccccc12	-26%	3%	3%	50µM*	3%	-16
CCC(C)Sc1nnc(NS(=O)(=O)Cc2ccccc2)s1 (stereo not drawn)	-8%	44%	-24%	32µM*	-1%	2
CC(C)=CCCC1(C)C=Cc2c(c(C)cc3c2[nH]c2cc(O)ccc23)O1 (stereo not drawn)	45µM*	-40%	45µM*	u	x	41
CCN(CC)c1ccc(CNC23CN4CN(CN(C4)C2)C3)cc1	u	-5%	-30%	3.2µM*	-6%[11.4 µM]	0
CN(CC(=O)Nc1ccc(F)cc1)C(=O)CSc1nccn1C	3%	25%	-4%	50µM*	4%	0
COc1ccc2c(c1)-c1nc(NC(=O)c3cccc(Br)c3)sc1CC2	-30%	43%	-10%	u	x	x
COc1ccc2c(c1)c(=O)oc1cc3oc(C)c(C)c3cc12	x	x	56µM*	u	x	x
COc1ccc(N2CCN(C(=O)C3CCCN(S(=O)(=O)c4ccc(C)cc4)C3)CC2)cc1 (stereo not drawn)	-30%	u	40µM*	u	x	-5
CC1(C)Cc2c(c(N3CCOCC3)nc3sc(C(N)=O)c(N)c23)CO1	-10%	19%	-32%	4%[12.7 µM]	-1%	-5
COc1ccc(-c2nc(N)n(C(=O)c3cccs3)n2)cc1	89µM*	12%	-9%	-3%[59 µM]	x	0
O=C(NCc1ccco1)/C(=C/c1ccco1)NC(=O)c1ccc(Br)o1	-22%	14%	-8%	u	u	7
O=C1CSC(=NC2CCCCC2)N1	-2%	48%	1%	13%[12.7 µM]	x	-3
